Measurements taken from PubChem BioAssay.
Several values for one entry are separate records, joined by “and”; a condition that tells them apart may be missing. Equal values may be shown once. Records with an inconclusive call do not appear. More than one record can exist for a structure, and the calls need not agree. Activity calls are given as the source filed them.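 Rule for the calls, unless noted: active = normalized viability below 100% at a tested concentration; inactive = the rest.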

Key:
[1] = growth inhibition of DIPG glioma cells, dose response, cell-based, SU-DIPG-XVII, MIPE5.0, CellTiter-Glo, qHTS (AID 1347060; cut-off not given, nearly all actives have AC50 up to about 26 µM;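 for AC50: cells exposed to compound for 48 hours before viability readout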); conditions: SU-DIPG-XVII viability, CellTiter-Glo ATP luminescence
[2] = growth inhibition of DIPG glioma cells, dose response, cell-based, SU-DIPG-XIII, MIPE4.0, CellTiter-Glo, qHTS (AID 1347061; cut-off not given, nearly all actives have AC50 up to about 37 µM;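 note: cells exposed to compound for 48 hours before readout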); conditions: SU-DIPG-XIII viability, CellTiter-Glo ATP luminescence
[3] = growth inhibition of DIPG glioma cells, dose response, cell-based, JHH-DIPG-1, MIPE4.0, CellTiter-Glo, qHTS (AID 1347062; cut-off not given, nearly all actives have AC50 up to about 27 µM;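 for AC50: cells exposed to compound for two days before readout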); conditions: JHH-DIPG-1 viability, CellTiter-Glo ATP luminescence
[4] = growth inhibition of DIPG glioma cells, dose response, cell-based, SU-DIPG-IV, MIPE4.0, CellTiter-Glo, qHTS (AID 1347063; cut-off not given, nearly all actives have AC50 up to about 30 µM;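 note: compound exposure lasted 48 hours before the viability readout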); conditions: SU-DIPG-IV viability, CellTiter-Glo ATP luminescence
[5] = growth inhibition of DIPG glioma cells, dose response, cell-based, SU-DIPG-XIII, MIPE5.0, CellTiter-Glo, qHTS (AID 1347064; cut-off not given, nearly all actives have AC50 up to about 23 µM;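 for AC50: cells exposed to compound for 48 hours before the viability read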); conditions: SU-DIPG-XIII viability, CellTiter-Glo ATP luminescence
[6] = viability loss in pontine glioma line – cell-based, SU-DIPG-XXV, MIPE5.0, CellTiter-Glo, qHTS, dose response (AID 1347065; cut-off not given, nearly all actives have AC50 up to about 26 µM;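 note: cells exposed to compound for 48 hours before ATP readout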); conditions: CellTiter-Glo ATP luminescence
[7] = SU-DIPG-VI glioma cell viability, MIPE4.0 library, CellTiter-Glo luminescence, qHTS (AID 1347066; cut-off not given, nearly all actives have AC50 up to about 30 µM;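 note: cells exposed to compound for 48 hours before readout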); conditions: CellTiter-Glo ATP luminescence
[8] = JHH-DIPG-1 glioma cell viability, MIPE5.0 library, CellTiter-Glo luminescence, qHTS (AID 1347067; cut-off not given, nearly all actives have AC50 up to about 26 µM;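 note: cells exposed to compound for 48 hours before readout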); conditions: JHH-DIPG-1 glioma viability, CellTiter-Glo ATP luminescence
[9] = sensitizers of A549 cells to miR-34 induction, primary screen, imaging, A549 dox-inducible miR-34, nuclei and caspase counts (AID 1347080;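 active = compounds whose cell count with miR-34 switched on is under 0.7 times the count with it off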); conditions: A549 miR-34 inducible, Hoechst nuclei count, 48 h
[10] = modifiers of HSF1 nuclear foci, imaging, Selleck Cancer Library (AID 1347162; in the data active = plate-normalised HSF1 focus index below about 0.46); conditions: human cells, at 10 µM; SSMD: measured here: HSF1 foci SSMD mean; cell count: measured here: cell number; plate-normalised HSF1 focus index: stronger effect = lower value
[11] = survival rescue of mitochondrial mutant cells in low glucose, primary screen, MELAS cybrids, Rieske KO mouse fibroblasts, CellTiter-Glo (AID 1508586;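 active = mean z-score across replicates of 1.96 or higher in either the MELAS or the Rieske mutant cell line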;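 note: z relative to plate mean and SD of compound and empty wells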)
[12] = ovarian cancer cell viability with rucaparib, profiling panel, oncology-focused library, rucaparib conditional (AID 1508598); conditions: patient-derived ovarian cancer cells, CellTiter-Glo viability, 144 h, stronger effect = lower value
[13] = SU-DIPG-XXV glioma cell viability, MIPE5.0 library, qHTS (AID 1347068; cut-off not given, nearly all actives have IC50 up to about 30 µM;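 note: cells exposed to compound for 48 hours before viability readout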)
[14] = stronger effect = lower value, cell number ratio, induced over uninduced
[15] = measured here: relative caspase fold change +Dox/-Dox
[16] = measured here: total cells with miR-34 induction, stronger effect = lower value
[17] = measured here: total cells without miR-34 induction
[18] = MELAS cybrid survival, CellTiter-Glo 48 h, stronger effect = higher value
[19] = Rieske KO mouse fibroblast survival, CellTiter-Glo 72 h
[20] = at 0.000305 µM, OCI-C5x cells, with rucaparib 10 µM, 100% = cells with rucaparib alone
[21] = at 0.000305 µM, OCI-C5x cells, without rucaparib
[22] = at 0.000305 µM, OCI-P5x cells, with rucaparib 20 µM, 100% = cells with rucaparib alone
[23] = at 0.000305 µM, OCI-P5x cells, without rucaparib
[24] = at 0.00122 µM, OCI-C5x cells, with rucaparib 10 µM, 100% = cells with rucaparib alone
[25] = at 0.00122 µM, OCI-C5x cells, without rucaparib
[26] = at 0.00122 µM, OCI-P5x cells, with rucaparib 20 µM, 100% = cells with rucaparib alone
[27] = at 0.00122 µM, OCI-P5x cells, without rucaparib
[28] = at 0.00488 µM, OCI-C5x cells, with rucaparib 10 µM, 100% = cells with rucaparib alone
[29] = at 0.00488 µM, OCI-C5x cells, without rucaparib
[30] = at 0.00488 µM, OCI-P5x cells, with rucaparib 20 µM, 100% = cells with rucaparib alone
[31] = at 0.00488 µM, OCI-P5x cells, without rucaparib
[32] = at 0.0195 µM, OCI-C5x cells, with rucaparib 10 µM, 100% = cells with rucaparib alone
[33] = at 0.0195 µM, OCI-C5x cells, without rucaparib
[34] = at 0.0195 µM, OCI-P5x cells, with rucaparib 20 µM, 100% = cells with rucaparib alone
[35] = at 0.0195 µM, OCI-P5x cells, without rucaparib
[36] = at 0.0781 µM, OCI-C5x cells, with rucaparib 10 µM, 100% = cells with rucaparib alone
[37] = at 0.0781 µM, OCI-C5x cells, without rucaparib
[38] = at 0.0781 µM, OCI-P5x cells, with rucaparib 20 µM, 100% = cells with rucaparib alone
[39] = at 0.0781 µM, OCI-P5x cells, without rucaparib
[40] = at 0.313 µM, OCI-C5x cells, with rucaparib 10 µM, 100% = cells with rucaparib alone
[41] = at 0.313 µM, OCI-C5x cells, without rucaparib
[42] = at 0.313 µM, OCI-P5x cells, with rucaparib 20 µM, 100% = cells with rucaparib alone
[43] = at 0.313 µM, OCI-P5x cells, without rucaparib
[44] = at 1.25 µM, OCI-C5x cells, with rucaparib 10 µM, 100% = cells with rucaparib alone
[45] = at 1.25 µM, OCI-C5x cells, without rucaparib
[46] = at 1.25 µM, OCI-P5x cells, with rucaparib 20 µM, 100% = cells with rucaparib alone
[47] = at 1.25 µM, OCI-P5x cells, without rucaparib
[48] = at 5 µM, OCI-C5x cells, with rucaparib 10 µM, 100% = cells with rucaparib alone
[49] = at 5 µM, OCI-C5x cells, without rucaparib
[50] = at 5 µM, OCI-P5x cells, with rucaparib 20 µM, 100% = cells with rucaparib alone
[51] = at 5 µM, OCI-P5x cells, without rucaparib

CCCCCCCCc1ccc(CCC(N)(CO)CO)cc1
5720 and 8490: cell count [9, 17]
active: AC50 [1] 10.5 µM | AC50 [2] 23.5 µM | AC50 [3] 9.35 µM | AC50 [4] 3.72 µM | AC50 [5] 18.6 µM | AC50 [6] 10.5 µM | AC50 [7] 23.5 µM | AC50 [8] 10.5 µM | viability [12, 26] 89.4% | viability [12, 27] 98% | viability [12, 30] 93.5% | viability [12, 34] 92.4% | viability [12, 38] 88.8% | viability [12, 39] 53.5% | viability [12, 46] 64% | viability [12, 47] 50.7% | viability [12, 48] 90.1% | viability [12, 50] 26% | viability [12, 51] 0.383%
5440 and 7580: cell count [9, 16]
-8.05: SSMD [10]
3980: cell count [10]
0.756 and 0.682: fold change [9, 15]
-0.433: z-score [11, 19]
inactive: fold change [9, 14] 0.951 and 0.892 | plate-normalised HSF1 focus index [10] 0.589 | z-score [11, 18] -0.312 | viability [12, 20] 106% | viability [12, 21] 117% | viability [12, 22] 107% | viability [12, 23] 111% | viability [12, 24] 110% | viability [12, 25] 112% | viability [12, 28] 101% | viability [12, 29] 122% | viability [12, 31] 103% | viability [12, 32] 111% | viability [12, 33] 120% | viability [12, 35] 106% | viability [12, 36] 102% | viability [12, 37] 106% | viability [12, 40] 112% | viability [12, 41] 108% | viability [12, 42] 108% | viability [12, 43] 113% | viability [12, 44] 103% | viability [12, 45] 121% | viability [12, 49] 129%

CN1CCN(c2ccc3nc(-c4c(N)c5c(F)cccc5[nH]c4=O)[nH]c3c2)CC1
-0.494 and -0.354: z-score [11, 19]
5510: cell count [10]
472 and 732: cell count [9, 17]
744 and 794: cell count [9, 16]
-9.43: SSMD [10]
inactive: fold change [9, 14] 1.57 and 1.08 | plate-normalised HSF1 focus index [10] 0.516 | viability [12, 20] 112% | viability [12, 21] 107% | viability [12, 22] 123% | viability [12, 23] 105% | viability [12, 24] 111% | viability [12, 25] 104% | viability [12, 26] 118% | viability [12, 27] 107% | viability [12, 28] 121% | viability [12, 29] 115% | viability [12, 30] 136% | viability [12, 31] 109% | viability [12, 32] 104% | viability [12, 33] 112% | viability [12, 36] 118% | viability [12, 37] 143% | viability [12, 38] 133% | viability [12, 39] 107% | viability [12, 40] 125% | viability [12, 41] 119% | viability [12, 42] 129% | viability [12, 43] 104% | viability [12, 44] 148% | viability [12, 45] 127% | viability [12, 46] 123%
3.68 (active) and -0.215 (inactive): z-score [11, 18]
active: AC50 [1] 0.525 µM | AC50 [2] 2.96 µM | AC50 [3] 26.4 µM | AC50 [4] 23.5 µM | AC50 [5] 1.05 µM | AC50 [6] 0.468 µM | AC50 [7] 20.9 µM | AC50 [8] 11.8 µM | viability [12, 34] 99.7% | viability [12, 35] 76.1% | viability [12, 47] 90.6% | viability [12, 48] 3.71% | viability [12, 49] 73% | viability [12, 50] 42.5% | viability [12, 51] 50%
0.308 and 0.757: fold change [9, 15]

COC(=O)N1CCN(Cc2cccc(NC(=O)Nc3ccc(C)nc3)c2F)CC1
9170: cell count [9, 16]
0.371: z-score [11, 19]
1.41: fold change [9, 15]
inactive: outcome [1] | outcome [2] | outcome [3] | outcome [4] | outcome [5] | outcome [6] | outcome [7] | outcome [8] | fold change [9, 14] 0.947 | z-score [11, 18] -0.446
9680: cell count [9, 17]

Cc1cc(Nc2cc(N3CCN(C)CC3)nc(/C=C/c3ccccc3)n2)n[nH]1
active: AC50 [1] 1.05 µM | AC50 [2] 12.1 µM | AC50 [3] 27 µM | AC50 [4] 13.6 µM | AC50 [5] 2.09 µM | AC50 [6] 1.05 µM | AC50 [7] 13.6 µM | AC50 [8] 4.68 µM | IC50 [13] 2.63 µM | viability [12, 23] 97.8% | viability [12, 37] 95.9% | viability [12, 42] 87.9% | viability [12, 43] 93.6% | viability [12, 44] 90.9% | viability [12, 45] 93.3% | viability [12, 46] 74% | viability [12, 47] 56.9% | viability [12, 48] 95.4% | viability [12, 49] 54.2% | viability [12, 50] 3.53% | viability [12, 51] 6.43%
inactive: viability [12, 20] 120% | viability [12, 21] 103% | viability [12, 22] 101% | viability [12, 24] 106% | viability [12, 25] 107% | viability [12, 26] 110% | viability [12, 27] 108% | viability [12, 28] 113% | viability [12, 29] 104% | viability [12, 30] 118% | viability [12, 31] 114% | viability [12, 32] 115% | viability [12, 33] 116% | viability [12, 34] 109% | viability [12, 35] 107% | viability [12, 36] 110% | viability [12, 38] 103% | viability [12, 39] 107% | viability [12, 40] 110% | viability [12, 41] 112%
